Test results taken from PubChem BioAssay (Tox21).
Results filed as inconclusive are left out. Unmarked numbers belong to inactive results. Calls come from the whole dose curve; as a rule, active = well fitted curve in the direction sought with a large enough effect in the repeat runs; inconclusive = weak or mixed curves; inactive = no such curve, though single readings can be large; an effect the other way counts as inactive or inconclusive. Where a SMILES comes first, the peptide text is derived from it. [ ]: non-standard residue; d: D form. pGlu = O=C1CC[C@@H](C(=O)O)N1

Experiment: A CellTox Green Cytotoxicity Assay to monitor cytotoxicity in HEK293 cells - 40 hour (AID 1224871); note: nearly all actives have a fitted effect of over 45% in size
Details: CellTox Green fluorescence; series mostly up to 76.8 µM; cytotoxicity increase: at the top concentration
Procedure, shortened: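 Tox21 screen in HEK293: membrane-impermeant cyanine dye fluoresces on binding dead-cell DNA; compound pinned 5 h post-seeding, plates held at 37 C, signal read repeatedly through 40 h.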
% is set by controls: 0 for no effect and ±100 for the full control effect.

Structure (SMILES) | cytotoxicity increase
CCOc1ccccc1OCC | 5.58%
CCCc1ncc(C[n+]2ccccc2C)c(N)n1 | -5.14% [at 35.3 µM]
CC(C(=O)O)c1cccc(Oc2ccccc2)c1 (stereo not drawn) | -17.3% [at 35.3 µM]
CCNC(=O)[C@@H]1CCCN1C(=O)[C@H](CCCN=C(N)N)NC(=O)[C@H](CC(C)C)NC(=O)CNC(=O)[C@H](Cc1ccc(O)cc1)NC(=O)[C@H](CO)NC(=O)[C@H](Cc1c[nH]c2ccccc12)NC(=O)[C@H](Cc1cnc[nH]1)NC(=O)[C@@H]1CCC(=O)N1 ([pGlu]HWSYGLRP-NHEt) | -15.5% [at 35.3 µM]
C[N+]1(C)[C@@H]2CC(OC(=O)[C@H](CO)c3ccccc3)C[C@H]1[C@@H]1O[C@@H]12 (stereo partly drawn) | 8.35% [at 35.3 µM]
CC[N+](C)(CC)CCOC(=O)C1c2ccccc2Oc2ccccc21 | 6.48% [at 35.3 µM]
C[C@H]1C[C@H]2[C@@H]3CCC4=CC(=O)C=C[C@]4(C)[C@H]3C(=O)C[C@]2(C)[C@@]1(O)C(=O)CO | -2.51% [at 35.3 µM]
CCC(C)(CN(C)C)OC(=O)c1ccccc1 (stereo not drawn) | 3.55% [at 35.3 µM]
CN1CCN(c2cc3c(nn2)Oc2ccccc2N3C)CC1 | -14.2% [at 15.8 µM]
OCCCCCO | -17.4%
CCN[C@@H]1C[C@H](N)[C@@H](OC2OC(CN)=CCC2N)[C@H](O)[C@H]1O[C@H]1OC[C@](C)(O)[C@H](NC)[C@H]1O (stereo partly drawn) | 6.9% [at 0.29 µM]
C[N+](C)(C)CCCCCCCCCC[N+](C)(C)C | 0.885% [at 35.3 µM]
Nc1c2c(nc3c1CCC3)CCCC2 | 6.31% [at 35.3 µM]
CCOCC(C)O (stereo not drawn) | 2.18%
CC[N+](CC)(CC)CCOc1cccc(OCC[N+](CC)(CC)CC)c1OCC[N+](CC)(CC)CC | -5.39% [at 35.3 µM]
CCCCN1C=CN(C)C1 | -12.1% [at 15.8 µM]
COc1cc(-c2ccc(=O)[nH]n2)ccc1OC(F)F | -4.76% [at 35.3 µM]
C=CCCC(=O)O | 11.4%
CC(C#N)(CCC(=O)O)N=NC(C)(C#N)CCC(=O)O (stereo not drawn) | -9.76%
CN(C)CCCCCCN(C)C | -8.76%

Experiment: qHTS RealTime-Glo MT Cell Viability Assay in HEK293 cells - 16 hour (AID 1224872); note: top concentration of the series differs between compounds; nearly all actives have a fitted effect of over 50% in size
Details: RealTime-Glo luminescence; series mostly up to 76.8 µM; activity change, negative = cytotoxicity: at the top concentration
Procedure, shortened: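 Nonlytic real-time viability readout: viable cells convert prosubstrate to NanoLuc substrate, giving luminescence proportional to live cell number. HEK293, 600 cells/well, compound added after 5 h, continuous culture at 37 C.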

Structure (SMILES) | activity change, negative = cytotoxicity
O=S(=O)(O)c1cc(O)c(O)c(S(=O)(=O)O)c1 | 1.94%
CCC1C(=O)OCC1Cc1cncn1C (stereo not drawn) | 2.1% [at 35.3 µM]
C[C@H]1[C@H](NC(=O)/C(=N/OC(C)(C)C(=O)O)c2csc(N)n2)C(=O)N1S(=O)(=O)O (stereo in doubt) | 1.96% [at 35.3 µM]
Nc1ccn([C@@H]2O[C@H](CO)[C@@H](O)C2O)c(=O)n1 (stereo partly drawn) | 23.3%
CC1=NN(c2cc(S(=O)(=O)O)ccc2Cl)C(=O)C1N=Nc1ccccc1 (stereo not drawn) | 4.48%
CCN[C@H]1C[C@H](C)S(=O)(=O)c2sc(S(N)(=O)=O)cc21 | 0.113% [at 35.3 µM]
NCCCC(N)(C(=O)O)C(F)F (stereo not drawn) | 2.34% [at 35.3 µM]
CCC(C(=O)NC(=O)NC(C)=O)c1ccccc1 (stereo not drawn) | -9.08% [at 35.3 µM]
CC(C)NNC(=O)c1ccncc1 | 0.272% [at 35.3 µM]
NCCCC[C@H](N[C@@H](CCc1ccccc1)C(=O)O)C(=O)N1CCC[C@H]1C(=O)O | 1.38% [at 35.3 µM]
CC1=CC(=O)[C@H]2C[C@@H]1C2(C)C | 0.002%
CN(C)C(=O)Oc1cccc([N+](C)(C)C)c1 | 4.78% [at 35.3 µM]
CC[C@H]1OC(=O)[C@H](C)[C@@H](O[C@H]2C[C@@](C)(OC)[C@@H](O)[C@H](C)O2)[C@H](C)[C@@H](O[C@@H]2O[C@H](C)C[C@H](N(C)C)[C@H]2O)[C@](C)(OC)C[C@@H](C)C(=O)[C@H](C)[C@@H](O)[C@]1(C)O | -17.7%
CCCCCCCCCCCCCCC(=O)O | 18.1%
CN1CCC(=C2c3ccccc3CCc3cccnc32)CC1 | -6.15% [at 35.3 µM]
CCOc1ccccc1OCC | 12.2%
CCCc1ncc(C[n+]2ccccc2C)c(N)n1 | 5.18% [at 35.3 µM]
CCOC(=O)c1cnc2c(cnn2CC)c1NN=C(C)C | -0.198% [at 35.3 µM]
CC(C(=O)O)c1cccc(Oc2ccccc2)c1 (stereo not drawn) | -1.91% [at 35.3 µM]
CCNC(=O)[C@@H]1CCCN1C(=O)[C@H](CCCN=C(N)N)NC(=O)[C@H](CC(C)C)NC(=O)CNC(=O)[C@H](Cc1ccc(O)cc1)NC(=O)[C@H](CO)NC(=O)[C@H](Cc1c[nH]c2ccccc12)NC(=O)[C@H](Cc1cnc[nH]1)NC(=O)[C@@H]1CCC(=O)N1 ([pGlu]HWSYGLRP-NHEt) | 5.45% [at 35.3 µM]
CCC(C)(CN(C)C)OC(=O)c1ccccc1 (stereo not drawn) | 18.3% [at 35.3 µM]
CN1CCN(c2cc3c(nn2)Oc2ccccc2N3C)CC1 | 0.378% [at 15.8 µM]
OCCCCCO | 1.88%
Nc1c2c(nc3c1CCC3)CCCC2 | 1.05% [at 35.3 µM]
CC[N+](CC)(CC)CCOc1cccc(OCC[N+](CC)(CC)CC)c1OCC[N+](CC)(CC)CC | 0.939% [at 35.3 µM]
COc1cc(-c2ccc(=O)[nH]n2)ccc1OC(F)F | 0.907% [at 35.3 µM]
CN(C)CCCCCCN(C)C | -9.18%

Experiment: qHTS RealTime-Glo MT Cell Viability Assay in HepG2 cells - 8 hour (AID 1224873); note: nearly all actives have a fitted effect of over 55% in size
Details: RealTime-Glo luminescence; series mostly up to 76.8 µM; viability change, negative = cytotoxic: at the top concentration
Procedure, shortened: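 HepG2 cells (600/well) mixed with RealTime-Glo MT reagent, settled 5 h at 37 C/5% CO2 before compound addition. Nonlytic NanoLuc luminescence from viable-cell prosubstrate reduction read repeatedly during 40 h treatment at 37 C.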

Structure (SMILES) | viability change, negative = cytotoxic
O=S(=O)(O)c1cc(O)c(O)c(S(=O)(=O)O)c1 | 1.94%
Nc1ccn([C@@H]2O[C@H](CO)[C@@H](O)C2O)c(=O)n1 (stereo partly drawn) | 6.09%
CC1=NN(c2cc(S(=O)(=O)O)ccc2Cl)C(=O)C1N=Nc1ccccc1 (stereo not drawn) | 0.859%
O=S(=O)(O)c1cccc(S(=O)(=O)O)c1 | 3.44%
CCN[C@H]1C[C@H](C)S(=O)(=O)c2sc(S(N)(=O)=O)cc21 | 2.94% [at 35.3 µM]
NCCCC(N)(C(=O)O)C(F)F (stereo not drawn) | 0.0602% [at 35.3 µM]
CCC(C(=O)NC(=O)NC(C)=O)c1ccccc1 (stereo not drawn) | 4.91% [at 35.3 µM]
CC(C)NNC(=O)c1ccncc1 | 3.5% [at 35.3 µM]
NCCCC[C@H](N[C@@H](CCc1ccccc1)C(=O)O)C(=O)N1CCC[C@H]1C(=O)O | 4.2% [at 35.3 µM]
CC1=CC(=O)[C@H]2C[C@@H]1C2(C)C | -0.702%
CN(C)C(=O)Oc1cccc([N+](C)(C)C)c1 | -1.15% [at 35.3 µM]
CC[C@H]1OC(=O)[C@H](C)[C@@H](O[C@H]2C[C@@](C)(OC)[C@@H](O)[C@H](C)O2)[C@H](C)[C@@H](O[C@@H]2O[C@H](C)C[C@H](N(C)C)[C@H]2O)[C@](C)(OC)C[C@@H](C)C(=O)[C@H](C)[C@@H](O)[C@]1(C)O | 2.83%
CCCCCCCCCCCCCCC(=O)O | 0.904%
CN1CCC(=C2c3ccccc3CCc3cccnc32)CC1 | 1.43% [at 35.3 µM]
CCOc1ccccc1OCC | 2.48%
CCCc1ncc(C[n+]2ccccc2C)c(N)n1 | 5.85% [at 35.3 µM]

Structure (SMILES) | viability change, negative = cytotoxic
CCOC(=O)c1cnc2c(cnn2CC)c1NN=C(C)C | 1.17% [at 35.3 µM]
CC(C(=O)O)c1cccc(Oc2ccccc2)c1 (stereo not drawn) | 0.298% [at 35.3 µM]
CC[N+](C)(CC)CCOC(=O)C1c2ccccc2Oc2ccccc21 | 7.83% [at 35.3 µM]
C[C@H]1C[C@H]2[C@@H]3CCC4=CC(=O)C=C[C@]4(C)[C@H]3C(=O)C[C@]2(C)[C@@]1(O)C(=O)CO | -1.18% [at 35.3 µM]
CCC(C)(CN(C)C)OC(=O)c1ccccc1 (stereo not drawn) | 4.09% [at 35.3 µM]
CN1CCN(c2cc3c(nn2)Oc2ccccc2N3C)CC1 | -9.11% [at 15.8 µM]
OCCCCCO | -1.37%
CCN[C@@H]1C[C@H](N)[C@@H](OC2OC(CN)=CCC2N)[C@H](O)[C@H]1O[C@H]1OC[C@](C)(O)[C@H](NC)[C@H]1O (stereo partly drawn) | 0.243% [at 0.29 µM]
C[N+](C)(C)CCCCCCCCCC[N+](C)(C)C | 4.52% [at 35.3 µM]
Nc1c2c(nc3c1CCC3)CCCC2 | -4.26% [at 35.3 µM]
CC[N+](CC)(CC)CCOc1cccc(OCC[N+](CC)(CC)CC)c1OCC[N+](CC)(CC)CC | -0.0171% [at 35.3 µM]
CCCCN1C=CN(C)C1 | 2.13% [at 15.8 µM]
C=CCCC(=O)O | 4.07%
CC(C#N)(CCC(=O)O)N=NC(C)(C#N)CCC(=O)O (stereo not drawn) | 6.07%
CN(C)CCCCCCN(C)C | 1.87%
